Assay in all cases: HT-SELEX; high values mean tight binding
Common to all, as to details: protein: recombinant; vector His6-GST; dsDNA, one strand shown

Test [1] addresses T1, SALL4 ZFC4 WT (HT-SELEX) (Mus musculus, UniProt Q8BX22 870-940).
T1 sequence: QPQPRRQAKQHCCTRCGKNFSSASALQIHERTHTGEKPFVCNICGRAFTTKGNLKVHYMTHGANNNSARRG
The method in brief:
(§1)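 A 100 µl reaction of 10 mM Tris–HCl pH 7.5, 50 mM NaCl, poly(dI-dC) and DTT held purified recombinant mouse SALL4 zinc finger cluster 4 (residues 870–940, 1 µg) and library DNA (1.5 µg first cycle, 200 ng later) for 10 min at room temperature. Complexes captured on Ni2+ beads were washed, PCR-amplified and reselected for up to 6 cycles, in triplicate, then MiSeq-sequenced and scanned for 6-mers. Binding signal is the read fraction of each canonical k-mer expressed as fold change over the initial random library.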

Test [2] concerns the target T2, SALL4 ZFC4 R900W (HT-SELEX) (Mus musculus, UniProt Q8BX22 870-940, R900W).
T2 sequence: T1 sequence with R31W
The method in brief: as §1

Test [3] addresses T3, SALL4 ZFC4 G921D (HT-SELEX) (Mus musculus, UniProt Q8BX22 870-940, G921D).
T3 sequence: T1 sequence with G52D
The method in brief: as §1

Numbering of substitutions follows the chain as printed.

As for AAGTAA, the binding signal in test [1] was determined as 2.17 ± 0.0689 fold-change vs cycle 0; in test [2] it was 2.26 ± 0.152 fold-change vs cycle 0; in test [3], 1.91 ± 0.204 fold-change vs cycle 0.

Take TAATTA: the binding signal in test [1] turned out to be 4.1 ± 0.33 fold-change vs cycle 0; in test [2] it was 2.77 ± 0.208 fold-change vs cycle 0; in test [3] it was 2.33 ± 0.317 fold-change vs cycle 0.

Turning to AGACTC, the binding signal in test [1] worked out at 0.806 ± 0.0153 fold-change vs cycle 0; in test [2], 0.928 ± 0.0387 fold-change vs cycle 0; in test [3], 1.01 ± 0.0334 fold-change vs cycle 0.

As to AAGGCA, the binding signal in test [1] was determined as 0.566 ± 0.0136 fold-change vs cycle 0; in test [2] it was 0.683 ± 0.00728 fold-change vs cycle 0; in test [3] it was 0.777 ± 0.0437 fold-change vs cycle 0.

Regarding CCAACA, the results for the binding signal in test [1], in test [2] and in test [3] were 0.656 ± 0.00995 fold-change vs cycle 0, 0.739 ± 0.0191 fold-change vs cycle 0 and 0.817 ± 0.0303 fold-change vs cycle 0, respectively.

With GCTAGA, the values for the binding signal in test [1], in test [2] and in test [3] were 0.636 ± 0.0274 fold-change vs cycle 0, 0.746 ± 0.0225 fold-change vs cycle 0 and 0.8072 ± 0.00258 fold-change vs cycle 0, respectively.

On to AGTAAC, for which the binding signal amounted to 1.458 ± 0.009 fold-change vs cycle 0 in test [1], 1.62 ± 0.0372 fold-change vs cycle 0 in test [2] and 1.49 ± 0.109 fold-change vs cycle 0 in test [3].

Consider AATGAA, for which the binding signal in test [1] was found to be 2.19 ± 0.104 fold-change vs cycle 0; in test [2], 2.17 ± 0.105 fold-change vs cycle 0; in test [3], 1.89 ± 0.135 fold-change vs cycle 0.

CCTTTC: the results for the binding signal in test [1], in test [2] and in test [3] were 0.765 ± 0.031 fold-change vs cycle 0, 0.942 ± 0.0414 fold-change vs cycle 0 and 0.934 ± 0.0409 fold-change vs cycle 0, respectively.

Regarding ATGTGC, the binding signal in test [1] turned out to be 0.53 ± 0.0281 fold-change vs cycle 0; in test [2], 0.588 ± 0.00704 fold-change vs cycle 0; in test [3], 0.719 ± 0.0265 fold-change vs cycle 0.

Take AAATAG: the binding signal in test [1] was found to be 1.7 ± 0.0926 fold-change vs cycle 0; in test [2], 1.74 ± 0.095 fold-change vs cycle 0; in test [3], 1.58 ± 0.0914 fold-change vs cycle 0.

For ATACAA, the values for the binding signal in test [1], in test [2] and in test [3] were 2 ± 0.0726 fold-change vs cycle 0, 1.98 ± 0.0733 fold-change vs cycle 0 and 1.76 ± 0.0991 fold-change vs cycle 0, respectively.

Consider GACCCA, for which the binding signal in test [1] was 0.39 ± 0.0219 fold-change vs cycle 0; in test [2], 0.467 ± 0.00775 fold-change vs cycle 0; in test [3] it was 0.59 ± 0.0677 fold-change vs cycle 0.

For ACGCTA, the binding signal in test [1] is 0.566 ± 0.0296 fold-change vs cycle 0; in test [2], 0.638 ± 0.0194 fold-change vs cycle 0; in test [3], 0.754 ± 0.0468 fold-change vs cycle 0.

Turning to AAATGC, the binding signal in test [1] is 0.879 ± 0.0146 fold-change vs cycle 0; in test [2], 0.918 ± 0.025 fold-change vs cycle 0; in test [3] it was 0.969 ± 0.0401 fold-change vs cycle 0.

Consider CCAAAC, for which the binding signal in test [1] was 0.6318 ± 0.0044 fold-change vs cycle 0; in test [2], 0.729 ± 0.0202 fold-change vs cycle 0; in test [3], 0.813 ± 0.0511 fold-change vs cycle 0.

Take ACGAAG: the binding signal in test [1] stood at 0.736 ± 0.0281 fold-change vs cycle 0; in test [2], 0.869 ± 0.0387 fold-change vs cycle 0; in test [3], 0.9 ± 0.0184 fold-change vs cycle 0.

For the sequence ACGTTG, the binding signal in test [1] came to 0.659 ± 0.0218 fold-change vs cycle 0; in test [2] it was 0.753 ± 0.0161 fold-change vs cycle 0; in test [3], 0.822 ± 0.0177 fold-change vs cycle 0.

Regarding CTCAGC, the binding signal in test [1] was 0.369 ± 0.0266 fold-change vs cycle 0; in test [2], 0.414 ± 0.0118 fold-change vs cycle 0; in test [3], 0.525 ± 0.071 fold-change vs cycle 0.

Regarding TATCAA, the figures for the binding signal in test [1], in test [2] and in test [3] were 2.32 ± 0.148 fold-change vs cycle 0, 2 ± 0.128 fold-change vs cycle 0 and 1.87 ± 0.178 fold-change vs cycle 0, respectively.

As to TTCAAA, the figures for the binding signal in test [1], in test [2] and in test [3] were 1.81 ± 0.113 fold-change vs cycle 0, 1.83 ± 0.0928 fold-change vs cycle 0 and 1.66 ± 0.161 fold-change vs cycle 0, respectively.

In the case of GTTGGA, the figures for the binding signal in test [1], in test [2] and in test [3] were 0.713 ± 0.0283 fold-change vs cycle 0, 0.83 ± 0.0624 fold-change vs cycle 0 and 0.883 ± 0.0383 fold-change vs cycle 0, respectively.

With CCTCCA, the binding signal in test [1] turned out to be 0.517 ± 0.0262 fold-change vs cycle 0; in test [2], 0.603 ± 0.0398 fold-change vs cycle 0; in test [3], 0.687 ± 0.0633 fold-change vs cycle 0.

As for AGATGG, the results for the binding signal in test [1], in test [2] and in test [3] were 0.853 ± 0.0339 fold-change vs cycle 0, 0.933 ± 0.00507 fold-change vs cycle 0 and 0.962 ± 0.0157 fold-change vs cycle 0, respectively.

For ACATGA, the values for the binding signal in test [1], in test [2] and in test [3] were 1.38 ± 0.0574 fold-change vs cycle 0, 1.49 ± 0.0283 fold-change vs cycle 0 and 1.4 ± 0.088 fold-change vs cycle 0, respectively.

As for AGTACG, the binding signal in test [1] turned out to be 0.724 ± 0.0595 fold-change vs cycle 0; in test [2], 0.83 ± 0.0465 fold-change vs cycle 0; in test [3], 0.871 ± 0.0406 fold-change vs cycle 0.

CGTAAC: the binding signal in test [1] stood at 0.768 ± 0.0406 fold-change vs cycle 0; in test [2], 0.887 ± 0.0447 fold-change vs cycle 0; in test [3], 0.922 ± 0.0472 fold-change vs cycle 0.

With ATATTG, the binding signal worked out at 2.19 ± 0.214 fold-change vs cycle 0 in test [1], 1.8 ± 0.105 fold-change vs cycle 0 in test [2] and 1.69 ± 0.149 fold-change vs cycle 0 in test [3].

On to ACTCAT, for which the results for the binding signal in test [1], in test [2] and in test [3] were 1.52 ± 0.0846 fold-change vs cycle 0, 1.54 ± 0.0355 fold-change vs cycle 0 and 1.47 ± 0.11 fold-change vs cycle 0, respectively.

Take CGTACA: the binding signal in test [1] amounted to 0.639 ± 0.0345 fold-change vs cycle 0; in test [2] it was 0.729 ± 0.0226 fold-change vs cycle 0; in test [3], 0.802 ± 0.0376 fold-change vs cycle 0.

The values are drawn from PMC9838217, “Structure of SALL4 zinc finger domain reveals link between AT-rich DNA binding and Okihiro syndrome”.
